Bioassay records from PubChem.
An excerpt weighted towards active compounds, which were near 4.2% of everything screened.
PTK2B oligo ant = antagonists of human Pyk2 oligomerization; Q293 cells, Pyk2 FERM NanoBiT luminescence; stronger effect = lower value; z-score (the deposit names both 25 µM and 10 µM); hit rate 0.83% among 99,000; AID 1347419;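 active = Z-score of -3 or lower, scaled per plate to the spread of control and sample wells; inactive = z-score above -3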;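 also: negative z-score means lost luminescence so less FERM oligomerization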
CD11b adhes inh = CD11b/CD18-fibrinogen binding inhibition; hit rate 0.54% among 93,000; inhibition, % at 10 µM; K562 CD11b/CD18 adhesion to fibrinogen, ATPlite luminescence; Mn2+ added to activate the integrin; P05107+P11215;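 active = primary inhibition of 50% or more at 10 µM, then 40% or more on retest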
Ec RNAP inh = Escherichia coli RNA polymerase inhibition; hit rate 0.2% among 62,000; AID 559; inhibition, %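 (tested at 10 µM)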; E. coli RNA polymerase, fluorescence transcription assay; in the data active = inhibition above about 20%
Cav3 T inh = human Cav3.2 channel inhibition, primary screen. O95180. Cav3.2-expressing cells, Fluo-4 calcium fluorescence FDSS; stronger effect = lower value. B-score at 10 µM. hit rate 4% among 100,000. AID 449739;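 active = single-dose well whose peak fluorescence ratio is a statistical outlier from its plate by either plate-standardised score or position-corrected B-score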
Mac1 fbg enh = enhancers of human CD11b/CD18 binding to fibrinogen; K562 CD11b/CD18 adhesion to fibrinogen, ATPlite luminescence; P05107+P11215; activation, % at 10 µM; hit rate 0.07% among 93,000;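 active = 10 µM primary screen giving 50% or more activity, confirmed by 40% or more on retest at that dose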
Each line names hits and unclear results; the compound was inactive in the other large screens.

CCc1ccc(-c2cc(C(F)(F)F)n3nc(C(=O)Nc4c(C)nn(Cc5ccc(F)cc5)c4C)cc3n2)s1	none (no result: Ec RNAP inh)
COc1ccc(N(CC(=O)Nc2cccc(C(F)(F)F)c2)S(C)(=O)=O)cc1	Cav3 T inh -3.32 (no result: CD11b adhes inh, Ec RNAP inh, Mac1 fbg enh)
COc1cccc(OCc2nnc(SCC(=O)NCc3ccco3)n2CCc2ccccc2)c1	Cav3 T inh -7.6
CCc1nnc(NC(=O)C2Cc3ccccc3CN2S(=O)(=O)c2ccc(C)cc2)s1 (configuration not stated)	PTK2B oligo ant -3.01 (no result: CD11b adhes inh, Ec RNAP inh, Mac1 fbg enh)
OCCn1c(-c2ccc3c(c2)OCO3)csc1=Nc1ccccc1	Cav3 T inh -5.44
Cc1nn(C)c(C)c1S(=O)(=O)N(CC(=O)N1CCc2ccccc2C1)c1ccc(C(C)C)cc1	Cav3 T inh -4.8 (no result: PTK2B oligo ant, Ec RNAP inh)
O=C1c2ccsc2SCCN1Cc1c(Cl)cccc1Cl	Cav3 T inh -5.63 (no result: Ec RNAP inh)
COCCNC(=O)c1c(N)n(-c2cccc(C)c2)c2nc3ccccc3nc12	Cav3 T inh -6.08
Cc1nn(Cc2ccc(Cl)cc2)c(C)c1NC(=O)c1cc(-c2ccco2)on1	none (no result: Cav3 T inh)
Cc1ccc(Cc2nnc3n(-c4cccc(C)c4)nc(C(=O)c4ccccc4)n3c2=O)cc1	none (no result: CD11b adhes inh, Ec RNAP inh, Mac1 fbg enh)
O=C(N/N=C\c1ccc(COc2ccc([N+](=O)[O-])cc2)o1)c1cccc(Cl)c1	Cav3 T inh -7.56 (no result: Ec RNAP inh)
Cc1c(C(=O)c2ccc(Cl)cc2Cl)cnc2cc3c(cc12)OCO3	Cav3 T inh -4 (no result: CD11b adhes inh, Ec RNAP inh, Mac1 fbg enh)
CCn1nccc1C(=O)Nc1cc(Cl)cc(Cl)c1	Cav3 T inh -3.76 (no result: CD11b adhes inh, Ec RNAP inh, Mac1 fbg enh)
CCc1ccc2[nH]c(=O)c(C(c3nnnn3CCOC)N3CCN(c4ccccc4)CC3)cc2c1 (configuration not stated)	none
CCc1nnc(NC(=O)CSc2nnc(Cc3ccccc3)o2)s1	Cav3 T inh 3.8
COc1ccc(C(=O)Cn2c(Br)nc3c2c(=O)n(C)c(=O)n3C)cc1OC	none (no result: Ec RNAP inh)
C=CCNCC(=O)NN=C(c1ccccc1)c1ccccc1	none (no result: Ec RNAP inh, Cav3 T inh)
CC[C@@]1(O)C(=O)OCc2c1cc1n(c2=O)Cc2cc3c(CN(C)C)c(O)ccc3nc2-1	Cav3 T inh -6.28 (no result: PTK2B oligo ant, CD11b adhes inh, Ec RNAP inh, Mac1 fbg enh)
CCSC1=N/C(=C/c2ccsc2)C(=O)N1c1ccccc1	none (no result: PTK2B oligo ant, Ec RNAP inh, Cav3 T inh)
CCCC(=O)Nc1cc(-c2nnc(OC)c3ccccc23)ccc1N1CCCCC1	none (no result: PTK2B oligo ant, Ec RNAP inh, Cav3 T inh)
Cc1cc(-c2nnc3n2N=C(c2ccc(-c4ccccc4)cc2)CS3)n[nH]1	PTK2B oligo ant -3.4
O=C(NCC1(c2ccccc2)CCCC1)C1(c2ccccc2)CCCC1	Cav3 T inh -6.6 (no result: CD11b adhes inh, Ec RNAP inh, Mac1 fbg enh)
CCOc1ccccc1NC(=O)CN(c1ccc(C)cc1)S(=O)(=O)c1c(C)noc1C	Cav3 T inh -4.7
Cc1ccc(CNC(=O)CS(=O)Cc2nc(-c3ccccc3C)oc2C)cc1 (configuration not stated)	Cav3 T inh -4.5 (no result: PTK2B oligo ant)
CC(=O)Oc1ccc2ccccc2c1C(NC(=O)Cc1ccccc1)c1ccccc1Cl (configuration not stated)	PTK2B oligo ant -4.41 (no result: Ec RNAP inh)
COc1ccc(-c2noc(CCC(=O)NCCN(C)Cc3ccccc3)n2)cc1	none
CCn1c(CNc2ccc(Cl)cc2)nnc1SCC(=O)OC1CCCCC1	Cav3 T inh -8.44 (no result: CD11b adhes inh, Ec RNAP inh, Mac1 fbg enh)
C[C@H](NC(=O)c1nc[nH]c1C(=O)N[C@@H](CCCCNC(=O)OC(C)(C)C)C(=O)OC(C)(C)C)c1ccccc1	none (no result: PTK2B oligo ant, CD11b adhes inh, Ec RNAP inh, Mac1 fbg enh)
CC(NS(=O)(=O)c1ccc(Cl)cc1)C(c1cccs1)N1CCN(C)CC1 (configuration not stated)	none (no result: CD11b adhes inh, Ec RNAP inh, Mac1 fbg enh)
C/C(=N/n1cnnc1)c1cccnc1	Ec RNAP inh 27
CC1(C)N=C(SCC(=O)Nc2ccc(Cl)cc2Cl)C(c2ccccc2)=N1	Cav3 T inh -5.7 (no result: Ec RNAP inh)
N#CC(c1cccc(C(F)(F)F)c1)(c1ncc(C(F)(F)F)cc1Cl)N1CCOCC1 (configuration not stated)	Cav3 T inh -4.3 (no result: CD11b adhes inh, Ec RNAP inh, Mac1 fbg enh)
CN1CC(c2ccccc2Cl)C2(COc3ccccc3C2=O)C12C(=O)Nc1ccccc12 (configuration not stated)	none (no result: CD11b adhes inh, Ec RNAP inh, Mac1 fbg enh)
CCC(=O)NCCC(c1ccco1)c1ccccc1OC (configuration not stated)	none (no result: CD11b adhes inh, Mac1 fbg enh)
COc1ccc(S(=O)(=O)N2Cc3ccccc3CC2C(=O)Nc2ccc3c(c2)OCO3)cc1 (configuration not stated)	none (no result: Ec RNAP inh)
O=C(NCc1ccc(F)cc1)c1cc2c(s1)CCCC2	Cav3 T inh -6.3 (no result: Ec RNAP inh)
